Source: the supplement of paper PMC11006884
Targets with a hit are over-represented here; the source holds about 6,500 in all. About 2% of all pairs of compound and target were hits. Unmarked numbers belong to inactive results.

Compound: COC(=O)C#Cc1ccccc1 [methyl 3-phenylpropiolate]
Test: log2 ratio of iodoacetamide-alkyne labeling of the cysteine site, DMSO over compound (competition); higher = stronger covalent engagement of the cysteine by the compound, active = 1 or more
Details: 500 µM; treatment time 1 h; system: HEK293T cell lysate
In short: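 Electrophile (500 µM) or vehicle was added to HEK293T lysate (2 mg/mL) for 1 h at ambient temperature before iodoacetamide alkyne labelling (1 h) and click coupling to sCIP-TMT reagents. After pooling, overnight trypsin digestion at 37 °C, streptavidin enrichment and acid elution, peptides were measured by Orbitrap Eclipse LC-MS/MS with FAIMS and quantified in FragPipe. Each cysteine's log2 competition ratio compares mean control-channel with mean compound-channel reporter intensity, control over compound. Data came from duplicate channels across three replicates, excluding cysteines quantified in only one replicate.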

Sequence of UniProt P53384 (P53384 whole entry, looked up): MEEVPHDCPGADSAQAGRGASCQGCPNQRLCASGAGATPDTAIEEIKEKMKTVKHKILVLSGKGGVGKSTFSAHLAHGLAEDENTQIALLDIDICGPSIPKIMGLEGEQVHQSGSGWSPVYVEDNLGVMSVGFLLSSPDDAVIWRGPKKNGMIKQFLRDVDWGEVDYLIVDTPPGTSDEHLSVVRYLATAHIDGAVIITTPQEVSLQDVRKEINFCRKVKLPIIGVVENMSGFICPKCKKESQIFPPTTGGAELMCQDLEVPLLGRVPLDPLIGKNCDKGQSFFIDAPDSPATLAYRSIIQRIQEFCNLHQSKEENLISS
Sequence of UniProt Q13190 (Q13190 whole entry): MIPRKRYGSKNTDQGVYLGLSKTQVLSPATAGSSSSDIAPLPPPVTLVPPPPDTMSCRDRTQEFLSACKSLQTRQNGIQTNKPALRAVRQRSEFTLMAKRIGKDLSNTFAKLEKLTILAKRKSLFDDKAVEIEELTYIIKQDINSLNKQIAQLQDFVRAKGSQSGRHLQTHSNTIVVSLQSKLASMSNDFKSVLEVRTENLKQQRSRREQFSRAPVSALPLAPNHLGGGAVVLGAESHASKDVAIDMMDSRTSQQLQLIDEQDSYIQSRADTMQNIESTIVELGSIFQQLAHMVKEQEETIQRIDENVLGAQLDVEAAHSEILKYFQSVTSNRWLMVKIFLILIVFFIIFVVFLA
Sequence of UniProt Q49AR2 (Q49AR2 whole entry): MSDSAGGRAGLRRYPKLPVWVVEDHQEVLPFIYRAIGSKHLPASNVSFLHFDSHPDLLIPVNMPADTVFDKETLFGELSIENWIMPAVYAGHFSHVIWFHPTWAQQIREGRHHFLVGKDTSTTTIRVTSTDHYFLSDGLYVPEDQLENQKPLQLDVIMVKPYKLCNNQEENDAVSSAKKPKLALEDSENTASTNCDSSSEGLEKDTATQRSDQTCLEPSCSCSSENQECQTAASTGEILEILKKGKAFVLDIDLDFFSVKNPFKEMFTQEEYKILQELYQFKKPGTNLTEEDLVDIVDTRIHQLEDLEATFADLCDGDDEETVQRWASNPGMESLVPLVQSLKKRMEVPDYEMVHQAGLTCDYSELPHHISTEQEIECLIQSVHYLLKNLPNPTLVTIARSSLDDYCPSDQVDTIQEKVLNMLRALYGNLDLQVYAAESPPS
Sequence of UniProt Q08379 (Q08379 whole entry): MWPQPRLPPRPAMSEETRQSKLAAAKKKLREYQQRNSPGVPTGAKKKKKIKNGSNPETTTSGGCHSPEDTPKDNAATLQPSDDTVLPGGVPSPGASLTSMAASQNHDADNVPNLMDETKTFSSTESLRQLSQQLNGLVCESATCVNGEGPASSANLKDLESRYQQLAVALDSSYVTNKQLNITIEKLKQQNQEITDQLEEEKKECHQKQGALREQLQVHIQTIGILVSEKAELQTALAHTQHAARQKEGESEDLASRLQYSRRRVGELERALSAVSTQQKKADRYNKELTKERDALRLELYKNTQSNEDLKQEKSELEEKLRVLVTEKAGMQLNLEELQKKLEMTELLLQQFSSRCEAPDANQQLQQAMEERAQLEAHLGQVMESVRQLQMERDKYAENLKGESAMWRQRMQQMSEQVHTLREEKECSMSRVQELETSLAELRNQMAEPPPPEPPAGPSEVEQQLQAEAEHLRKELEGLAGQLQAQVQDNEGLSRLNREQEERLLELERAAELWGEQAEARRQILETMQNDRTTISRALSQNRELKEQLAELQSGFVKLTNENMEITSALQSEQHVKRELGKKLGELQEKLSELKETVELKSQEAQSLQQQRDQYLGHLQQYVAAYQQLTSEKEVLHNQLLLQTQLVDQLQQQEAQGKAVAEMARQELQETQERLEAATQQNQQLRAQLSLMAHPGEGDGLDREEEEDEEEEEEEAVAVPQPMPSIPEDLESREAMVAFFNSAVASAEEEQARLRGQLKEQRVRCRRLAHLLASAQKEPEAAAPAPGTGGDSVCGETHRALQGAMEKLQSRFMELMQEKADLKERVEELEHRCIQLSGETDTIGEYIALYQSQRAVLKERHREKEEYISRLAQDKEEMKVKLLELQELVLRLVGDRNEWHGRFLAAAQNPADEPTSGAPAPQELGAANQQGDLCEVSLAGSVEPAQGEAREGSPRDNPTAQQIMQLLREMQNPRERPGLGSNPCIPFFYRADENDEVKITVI
Sequence of UniProt Q00839 (Q00839 whole entry, looked up): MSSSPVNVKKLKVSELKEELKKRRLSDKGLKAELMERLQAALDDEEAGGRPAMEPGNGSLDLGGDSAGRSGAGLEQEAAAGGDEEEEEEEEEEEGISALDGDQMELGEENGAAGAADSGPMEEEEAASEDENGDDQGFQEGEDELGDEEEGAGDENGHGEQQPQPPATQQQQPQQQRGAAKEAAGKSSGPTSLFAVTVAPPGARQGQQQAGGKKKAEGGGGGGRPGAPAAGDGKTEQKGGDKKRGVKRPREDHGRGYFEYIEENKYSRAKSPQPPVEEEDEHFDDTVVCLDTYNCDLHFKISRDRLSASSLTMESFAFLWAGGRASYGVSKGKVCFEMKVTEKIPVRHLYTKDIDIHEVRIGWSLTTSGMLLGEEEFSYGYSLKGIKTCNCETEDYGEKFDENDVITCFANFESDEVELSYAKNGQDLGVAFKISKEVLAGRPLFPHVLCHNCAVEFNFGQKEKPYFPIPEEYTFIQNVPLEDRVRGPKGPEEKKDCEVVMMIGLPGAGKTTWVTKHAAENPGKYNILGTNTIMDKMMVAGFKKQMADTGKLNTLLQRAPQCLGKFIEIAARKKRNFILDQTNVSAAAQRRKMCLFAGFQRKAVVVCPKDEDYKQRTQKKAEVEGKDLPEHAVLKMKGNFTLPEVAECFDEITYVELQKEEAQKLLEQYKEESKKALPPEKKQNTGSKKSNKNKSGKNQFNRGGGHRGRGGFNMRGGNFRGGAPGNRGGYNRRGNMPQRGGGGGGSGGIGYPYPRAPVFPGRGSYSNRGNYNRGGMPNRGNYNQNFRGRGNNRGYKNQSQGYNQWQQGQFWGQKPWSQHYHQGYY
Sequence of UniProt P52888 (P52888 whole entry, looked up): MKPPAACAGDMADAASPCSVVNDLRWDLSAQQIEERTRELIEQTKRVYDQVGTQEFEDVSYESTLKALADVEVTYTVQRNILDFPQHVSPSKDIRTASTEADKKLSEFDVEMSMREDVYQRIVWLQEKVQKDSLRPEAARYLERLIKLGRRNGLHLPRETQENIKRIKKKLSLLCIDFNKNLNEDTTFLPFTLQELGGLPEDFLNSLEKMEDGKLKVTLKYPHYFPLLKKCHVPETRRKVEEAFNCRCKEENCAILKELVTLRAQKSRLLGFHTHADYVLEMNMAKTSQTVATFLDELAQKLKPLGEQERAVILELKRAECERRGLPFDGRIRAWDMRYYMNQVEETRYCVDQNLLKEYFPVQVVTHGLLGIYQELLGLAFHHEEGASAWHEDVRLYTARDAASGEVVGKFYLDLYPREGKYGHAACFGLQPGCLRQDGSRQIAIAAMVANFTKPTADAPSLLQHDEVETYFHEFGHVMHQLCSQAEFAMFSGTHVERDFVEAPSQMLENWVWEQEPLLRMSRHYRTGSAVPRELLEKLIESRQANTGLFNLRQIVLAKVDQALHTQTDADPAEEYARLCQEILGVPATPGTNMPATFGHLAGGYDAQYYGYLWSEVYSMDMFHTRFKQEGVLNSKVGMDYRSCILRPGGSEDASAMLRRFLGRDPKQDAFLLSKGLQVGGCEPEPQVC
Sequence of UniProt Q13643 (Q13643 whole entry, looked up): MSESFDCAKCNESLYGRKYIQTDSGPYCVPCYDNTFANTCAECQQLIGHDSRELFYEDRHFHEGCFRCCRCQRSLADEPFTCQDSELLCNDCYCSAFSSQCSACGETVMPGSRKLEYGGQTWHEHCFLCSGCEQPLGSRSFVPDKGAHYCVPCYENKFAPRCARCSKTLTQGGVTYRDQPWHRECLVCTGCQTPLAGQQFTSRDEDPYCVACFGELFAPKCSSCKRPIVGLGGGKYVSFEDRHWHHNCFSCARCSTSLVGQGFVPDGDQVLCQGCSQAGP
Sequence of UniProt P53597 (P53597 whole entry, looked up): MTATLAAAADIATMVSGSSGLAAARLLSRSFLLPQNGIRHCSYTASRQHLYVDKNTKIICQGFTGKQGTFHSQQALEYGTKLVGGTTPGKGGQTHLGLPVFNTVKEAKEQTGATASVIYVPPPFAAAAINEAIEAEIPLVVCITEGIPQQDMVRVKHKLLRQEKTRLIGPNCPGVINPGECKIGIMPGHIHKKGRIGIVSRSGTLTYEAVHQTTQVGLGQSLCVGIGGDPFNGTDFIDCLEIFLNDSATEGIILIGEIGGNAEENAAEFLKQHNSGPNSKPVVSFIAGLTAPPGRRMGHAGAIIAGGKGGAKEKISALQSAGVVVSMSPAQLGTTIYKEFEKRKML
Sequence of UniProt P56277 (P56277 whole entry): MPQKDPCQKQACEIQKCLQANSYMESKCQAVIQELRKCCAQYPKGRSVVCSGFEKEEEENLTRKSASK
Sequence of UniProt Q16134 (Q16134 whole entry, looked up): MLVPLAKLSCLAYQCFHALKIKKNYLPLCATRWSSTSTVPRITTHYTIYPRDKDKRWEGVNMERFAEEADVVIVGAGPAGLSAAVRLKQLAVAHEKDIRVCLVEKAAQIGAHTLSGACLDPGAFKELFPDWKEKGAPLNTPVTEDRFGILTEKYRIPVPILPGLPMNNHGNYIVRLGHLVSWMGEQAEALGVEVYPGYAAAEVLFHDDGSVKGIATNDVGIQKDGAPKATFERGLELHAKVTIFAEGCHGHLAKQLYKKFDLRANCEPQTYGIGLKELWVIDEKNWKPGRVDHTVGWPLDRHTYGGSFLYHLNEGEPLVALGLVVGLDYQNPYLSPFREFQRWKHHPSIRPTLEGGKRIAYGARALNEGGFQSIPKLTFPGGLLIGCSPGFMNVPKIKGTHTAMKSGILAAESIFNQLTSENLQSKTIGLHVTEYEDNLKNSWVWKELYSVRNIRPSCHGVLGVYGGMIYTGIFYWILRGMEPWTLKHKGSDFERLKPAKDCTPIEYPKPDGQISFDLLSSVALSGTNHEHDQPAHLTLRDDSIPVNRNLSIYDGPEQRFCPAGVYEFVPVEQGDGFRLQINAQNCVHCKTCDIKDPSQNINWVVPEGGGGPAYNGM

Target | log2 ratio of iodoacetamide-alkyne labeling
RRP1B C583 (UniProt Q14684) | 0.481
IAH1 C4 (UniProt Q2TAA2) | 2.43 (active)
DYNC1H1 C3147 (UniProt Q14204) | 0.433
SUCLG1 C181 (UniProt P53597) | 1.72 (active)
MTA1 C512 (UniProt Q13330) | 0.481
SAFB C404 (UniProt Q15424) | 1.14 (active)
NUP98 C1027 (UniProt P52948) | 0.378
BPTF C1357 (UniProt Q12830) | 0.53
PITRM1 C556 (UniProt Q5JRX3) | 0.0671
UniProt Q02040_C542 | 0.763
NCAPH C316 (UniProt Q15003) | -0.0371
NUBP1 C25 (UniProt P53384) | 2.24 (active)
GOLGA2 C794 (UniProt Q08379) | 1.07 (active)
THOP1 C682 (UniProt P52888) | 0.174
FHL3 C150 (UniProt Q13643) | 0.146
ACOX1 C199 (UniProt Q15067) | 0.0457
C5orf22 C195 (UniProt Q49AR2) | 0.458
RRP1B C628 (UniProt Q14684) | 0.838

Target | log2 ratio of iodoacetamide-alkyne labeling
UniProt Q02750_C376 | -0.129
ETFDH C561 (UniProt Q16134) | 0.595
IAH1 C9 (UniProt Q2TAA2) | 2.43 (active)
ERCC6L C356 (UniProt Q2NKX8) | 0.193
BLM C704 (UniProt P54132) | 0.6
STX5 C68 (UniProt Q13190) | 0.4
UniProt P83731_C6 | 0.668
PPP5C C77 (UniProt P53041) | 0.135
UBE2V1 C144 (UniProt Q13404) | 0.136
ACTR3 C12 (UniProt P61158) | 0.212
MDC1 C1742 (UniProt Q14676) | 0.0644
UniProt Q15365_C118 | 1.72 (active)
CMC4 C12 (UniProt P56277) | 1.14 (active)
UniProt P62241_C71 | 0.335
UniProt P60842_C134 | 0.0481
PPP5C C11 (UniProt P53041) | 0.16
HNRNPU C450 (UniProt Q00839) | 0.018
UniProt Q5MNZ6_C6 | 0.235
